# sEH act = increases human soluble epoxide hydrolase activity. P34913. purified human sEH enzymatic activity, activator screen. activation, % at 2 µM. actives 0.04% (n = 91,000); in the data active = activation above about 37%
# CYP2C19 inh = inhibitors of human CYP2C19. P33261. CYP2C19 Supersomes, luciferin-H EGE luminescence, 30 min. inhibition, % at 5 µM. actives 21% (n = 96,000). AID 778;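 active = CYP2C19 inhibition above a set limit at 5 µM in the primary screen, cut at about 50% in these data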;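 note: plate controls were negative control wells for no effect and 2.5 mM tranylcypromine positive control for full effect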
# CYP2C19 act = cytochrome P450 2C19 (human) activation. AID 1025. P33261. recombinant CYP2C19, luciferin-H EGE luminescence; hits give high values; 0 = fully inhibited enzyme, 1 = untreated enzyme. activation factor at 5 µM. 96,000 tested, under 10 active;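 active = activation factor of at least 2 at 5 µM in the primary screen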;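 note: 0 = wells with 2.5 mM tranylcypromine and 1 = vehicle-only wells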
# CYP2C9 act = increases human cytochrome P450 2C9 activity; P11712; activation factor at 5 µM; actives 1.4% (n = 96,000); recombinant CYP2C9, luciferin-H conversion, luminescence; hits give high values; factor 1 = untreated enzyme, 0 = blocked;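 active = activation factor of 2 or more for CYP2C9 at a 5 µM dose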;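 note: 0 = sulfaphenazole-blocked wells and 1 = vehicle-only wells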
# Target sequence (P11712 whole entry, looked up): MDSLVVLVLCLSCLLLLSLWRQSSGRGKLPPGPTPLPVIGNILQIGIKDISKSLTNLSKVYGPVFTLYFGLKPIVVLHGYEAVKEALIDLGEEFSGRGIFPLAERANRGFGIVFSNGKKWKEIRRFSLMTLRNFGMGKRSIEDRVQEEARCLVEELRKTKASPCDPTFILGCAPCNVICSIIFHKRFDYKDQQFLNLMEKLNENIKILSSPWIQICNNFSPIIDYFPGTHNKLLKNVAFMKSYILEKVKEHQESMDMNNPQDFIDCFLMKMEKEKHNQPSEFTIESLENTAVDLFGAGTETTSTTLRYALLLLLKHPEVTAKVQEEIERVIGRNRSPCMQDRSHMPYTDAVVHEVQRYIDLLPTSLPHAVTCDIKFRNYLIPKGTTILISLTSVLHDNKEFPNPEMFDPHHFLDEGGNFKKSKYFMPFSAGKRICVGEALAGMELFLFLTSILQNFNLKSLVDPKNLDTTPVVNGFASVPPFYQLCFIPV
# CYP2C9 inhib = inhibitors of human CYP2C9; inhibition, % at 5 µM; actives 20% (n = 96,000); CYP2C9 Supersomes, luciferin-H conversion, luminescence; P11712;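 active = blocking of liver enzyme CYP2C9 beyond about 50% at 5 µM, limit read from the data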
# sEH inhibitor = inhibitors of human soluble epoxide hydrolase | P34913 | recombinant human sEH enzymatic activity assay | inhibition, % at 2 µM | actives 0.34% (n = 91,000); in the data active = inhibition above about 80%
# The depositor's hits bear a star; · = no result given. An excerpt weighted towards active compounds, which were near 27% of everything screened.
SMILES,sEH act,CYP2C19 inh,CYP2C19 act,CYP2C9 act,CYP2C9 inhib,sEH inhibitor
Clc1ccccc1-c1nnc2sc(-c3cccs3)nn12,·,42.2,0.6,0.4,61.1*,·
Cc1cc(C(F)(F)F)c2c(N)c(C(=O)Nc3cc(C)on3)sc2n1,-13.1,4.5,1,0.9,10.7,12.0
Cc1ccc(C(=O)Nc2sc3c(c2C(=O)NCc2ccco2)CCCC3)cc1,5.8,8.5,0.9,0.3,65.1*,-5.7
CCOc1cc(C(=O)NCCOC)ccc1OC,2.8,1.9,1,1,-3.2,-0.2
O=C(O)COc1ccccc1C1C2C(=O)N(c3ccccc3)C(=O)C2ON1c1ccccc1 (stereo unspecified),·,20.1,0.8,0.6,38.1,·
COc1ccc(NC(=O)CN2CCN(C3c4ccccc4-c4ccccc43)CC2)c(OC)c1,5.4,88.4*,0.1,0,96.8*,-5.1
COc1cc(C2Nc3ccccc3C(=O)N2c2ccccc2OC)ccc1O (stereo unspecified),11.1,40.8,0.6,0.2,78.8*,-13.8
COCCn1c(=S)[nH]c2cc(C(=O)NCC3CCCO3)ccc2c1=O (stereo unspecified),·,75.6*,0.2,0.5,51.8*,·
CCOC(=O)c1sc(NC(=O)CN(CC(C)C)CC(C)C)c(C(=O)OCC)c1C,2.3,34.7,0.7,0.4,62.2*,0.5
Cc1ccc(-c2nnc(Nc3ccccc3)o2)cc1,·,44.9,0.6,0.8,22.4,·
Cc1ccc(CNC(=O)CS(=O)Cc2nc(-c3ccccc3C)oc2C)cc1 (stereo unspecified),-4.3,40.5,0.6,0.8,23.7,3.5
COc1ccccc1NC(=O)N1CCC(c2nnc(SCC(N)=O)n2C)CC1,-3.4,-8.8,1.1,1,-0.9,3.1
COC(=O)c1[nH]c2ccc(C)cc2c1NC(=O)Nc1ccc(OC)cc1,3.2,54.3*,0.5,0.9,5.6,-3.1
CCOc1ccccc1NC(=O)C1CC2CCCC(C1)C2=O (stereo unspecified),3.2,16.4,0.8,1.9,-93.2,-0.7
CC(C)CN(C(=O)COC(=O)Cc1c[nH]c2ccccc12)C1CCS(=O)(=O)C1 (stereo unspecified),8.7,27.5,0.7,0.9,7.0,-9.1
CCN(CC)C(=O)c1sc(NC(=O)C(Sc2ccccc2)c2ccccc2)c(C(=O)OC(C)C)c1C (stereo unspecified),1.7,20.9,0.8,0.2,84.4*,0.3
CCn1c(=O)cc(NC2=NCC(C)CN2c2cccc(Cl)c2)n(C)c1=O (stereo unspecified),·,12.4,0.9,0.7,34.4,·
CCOC(=O)c1[nH]c2cc(OC)c(OC)cc2c1NC(=O)C(C)N1CCN(Cc2ccccc2)CC1 (stereo unspecified),7.9,8.2,0.9,0.8,15.4,-9.9
CCOC(=O)c1cc(C(=O)OCC)c2ccccn2c1=O,-2.0,2.6,1,0.9,13.8,4.1
CCOC(=O)c1c(C)cc(C)n2c1nc1ccccc12,-8.8,-18.3,1.2,1.2,-23.6,10.4
C/C(N)=C(/C#N)C(=O)CSc1nnnn1-c1ccccc1,9.9,63.9*,0.4,1.1,-11.4,-8.6
COc1ccc(S(=O)(=O)N(Cc2nc3ccccc3c(=O)[nH]2)C2CCCC2)cc1,-0.8,85.0*,0.2,0.1,94.2*,2.4
O=C(COC(=O)CCCNC(=O)c1ccc(Cl)cc1)NC1CC1,-3.2,-15.4,1.2,1.1,-11.9,2.0
CCOC(=O)C1C2C=CC3(CN(C4CCCC4)C(=O)C13)O2 (stereo unspecified),·,11.2,0.9,1.1,-10.0,·
CCCCn1c(SCC(=O)O)nc2ccccc21,21.7,14.0,0.9,0.9,14.4,-22.3
SMILES,sEH act,CYP2C19 inh,CYP2C19 act,CYP2C9 act,CYP2C9 inhib,sEH inhibitor
Cc1cc2c(=O)n(CC(=O)NCC(=O)N3CCN(Cc4ccccc4)CC3)cnc2s1,·,17.1,0.8,0.5,51.8*,·
Cc1ccc(C(=O)NN(C)c2nc3ccccc3nc2C(F)(F)F)cc1,-13.7,30.4,0.7,1.6,-62.8,14.6
NCCCCCc1nnc(SCc2cccc(Cl)c2)o1,0.4,64.7*,0.4,0.7,31.5,-2.5
O=S(=O)(c1ccccc1)c1cccc(S(=O)(=O)N2CCCCC2)c1,·,87.3*,0.1,1.2,-23.3,·
CCc1ccc(C2=CC(c3cc(Br)ccc3F)n3ncnc3N2)cc1 (stereo unspecified),-16.2,·,·,·,·,17.2
CN1c2ccccc2C(C)(C)C12C=Cc1cc(O)ccc1O2 (stereo unspecified),0.8,75.6*,0.2,0.4,61.2*,0.7
Cc1ccc(-n2nc(C)c3c2OC(N)=C(C#N)C3c2ccoc2)cc1 (stereo unspecified),·,25.8,0.7,0.4,63.5*,·
C=CC(O)Cc1c(C)n[nH]c1C (stereo unspecified),6.3,-0.8,1,1.2,-15.2,-4.6
O=C(NC1=NCCS1)C1CC2CCC1C2 (stereo unspecified),-33.4,30.7,0.7,0.9,5.4,34.2
CC(C)CN(CC(C)C)C(=O)C12CCC(C)(C(=O)C1)C2(C)C (stereo unspecified),-11.8,6.2,0.9,0.9,7.1,11.7
CC1(C)Cc2c(C#N)c(NCC3CCCO3)nc(-c3ccco3)c2CO1 (stereo unspecified),7.5,13.2,0.9,0.5,53.8*,-7.4
Cc1cc(S(=O)(=O)N(C)CCc2ccccc2)ccc1-n1cnnn1,·,57.2*,0.4,0.7,26.2,·
CCOc1cc(C2c3c(n[nH]c3C)C(=O)N2c2ccc(Br)cc2)ccc1O (stereo unspecified),1.5,81.0*,0.2,0.3,71.2*,-0.2
COc1ccc(-n2nc(C(=O)NCc3ccco3)c3ccccc3c2=O)cc1,4.7,5.9,0.9,0.8,21.0,-2.5
Cc1ccc(Cl)cc1N1CCN(S(C)(=O)=O)CC1,6.9,46.1,0.5,0.9,14.9,-6.4
Cc1ccc(C)c(N2CCN(CC3CC=CCC3)CC2)c1 (stereo unspecified),-1.3,10.8,0.9,0.9,5.8,-1.6
Cc1ccc(C(=O)N/C(=C/c2ccco2)C(=O)Nc2cccc(C)c2)cc1,0.0,50.7*,0.5,0.1,89.8*,1.9
O=C(CN(C1CCCCC1)S(=O)(=O)c1ccc(Cl)cc1)NCc1cccnc1,-1.6,100.1*,0,0.1,92.4*,2.0
c1cc(-c2nc3cc(Cc4ccc5oc(-c6ccncc6)nc5c4)ccc3o2)ccn1,·,11.2,0.9,0.5,51.1*,·
CCOc1ccc(-c2nnc(-c3ccncc3)o2)cc1,2.7,98.8*,0,0.6,44.5,-4.7
CSc1nn(CCc2ccncc2)c(=S)s1,-2.7,97.1*,0,0.4,64.9*,2.8
CC(C)Cn1c(CN2CCCCC2C)nc2c1c(=O)n(C)c(=O)n2C (stereo unspecified),-15.3,7.6,0.9,0.9,12.0,15.2
Cc1ccnc(N/C=C(\C#N)c2nc(-c3cccc(Br)c3)cs2)c1,6.3,32.6,0.7,0.7,31.1,-6.3
COCCCNC(=O)c1ccc(N(C)S(C)(=O)=O)cc1,3.2,-17.9,1.2,1.2,-19.5,-0.8

# High-throughput results (PubChem BioAssay)
